Assay results from PubChem BioAssay AID485346 (Sanford-Burnham Center for Chemical Genomics, 2010).
The whole screen tested about 330,000 compounds, of which about 10,000 (3%) were called active.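 Rule for the calls: active = inhibition of at least 50% at 8 µM in the primary screen; inactive = the rest.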 The full list was thinned out, with actives kept by preference.

Biological target: Protein Mdm4 (Homo sapiens) + E3 ubiquitin-protein ligase Mdm2 (Homo sapiens) (UniProt O15151+Q00987)
Test: disruptors of Mdm2/MdmX RING complex – cell-based, luminescence, split luciferase, SaOS-2, uHTS, primary screen (AID 485346)
Details: SaOS-2 split-luciferase Mdm2/MdmX complementation, at 8 µM, active compounds read high

Chain of Protein Mdm4 (Homo sapiens) + E3 ubiquitin-protein ligase Mdm2 (Homo sapiens) (O15151 whole entry, looked up): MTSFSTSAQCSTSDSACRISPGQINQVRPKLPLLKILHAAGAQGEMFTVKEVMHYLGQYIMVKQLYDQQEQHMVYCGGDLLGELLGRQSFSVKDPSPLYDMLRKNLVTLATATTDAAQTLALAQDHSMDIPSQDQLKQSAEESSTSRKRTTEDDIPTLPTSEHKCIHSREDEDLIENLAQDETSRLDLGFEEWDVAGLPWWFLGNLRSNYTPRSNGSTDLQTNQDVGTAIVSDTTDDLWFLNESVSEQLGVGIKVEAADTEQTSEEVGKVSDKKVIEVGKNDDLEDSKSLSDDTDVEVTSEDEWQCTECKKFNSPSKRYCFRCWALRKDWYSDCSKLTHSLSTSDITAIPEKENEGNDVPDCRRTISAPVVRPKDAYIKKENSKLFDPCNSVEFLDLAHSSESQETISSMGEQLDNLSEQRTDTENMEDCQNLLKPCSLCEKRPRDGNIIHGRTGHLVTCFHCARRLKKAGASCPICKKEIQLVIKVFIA
Chain of Protein Mdm4 (Homo sapiens) + E3 ubiquitin-protein ligase Mdm2 (Homo sapiens) (Q00987 whole entry, looked up): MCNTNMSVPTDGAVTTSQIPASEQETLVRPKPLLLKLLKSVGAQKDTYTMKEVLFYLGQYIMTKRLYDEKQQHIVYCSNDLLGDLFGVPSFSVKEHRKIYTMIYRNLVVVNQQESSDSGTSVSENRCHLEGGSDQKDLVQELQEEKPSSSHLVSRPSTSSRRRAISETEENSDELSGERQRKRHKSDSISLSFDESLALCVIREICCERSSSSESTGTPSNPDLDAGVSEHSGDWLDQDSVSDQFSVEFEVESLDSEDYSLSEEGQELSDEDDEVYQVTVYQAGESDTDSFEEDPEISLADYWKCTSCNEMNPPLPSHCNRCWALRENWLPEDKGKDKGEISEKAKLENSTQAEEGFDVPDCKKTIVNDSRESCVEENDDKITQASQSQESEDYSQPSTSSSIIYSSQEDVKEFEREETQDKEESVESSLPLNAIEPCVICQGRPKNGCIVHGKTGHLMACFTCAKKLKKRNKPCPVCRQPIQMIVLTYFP

SMILES | inhibition
Cc1ccc(CNC(=O)c2cc(-c3ccccc3C)n(CC3CC(c4cccc([N+](=O)[O-])c4)=NO3)n2)cc1 (configuration not stated) | 26.5% (inactive)
COCc1cc(C)n(CC(=O)NCC2CCCO2)c(=O)c1C#N (configuration not stated) | -12.8% (inactive)
COc1ccc(S(=O)(=O)Nc2ccc3c(c2)OCO3)cc1Cl | 8.27% (inactive)
COc1cc(/C=N/NC(=O)Cc2ccccc2)cc(OC)c1OC | 4.45% (inactive)
CCN(Cc1cc2cc(C)ccc2[nH]c1=O)S(=O)(=O)c1ccccc1 | 22.4% (inactive)
CC1CN(C(=O)CCC(=O)NC2CCN(Cc3ccccc3)CC2)c2ccccc2O1 (configuration not stated) | 22.7% (inactive)
Cc1c(C=O)c2ccccc2n1CCOc1ccccc1 | 11.3% (inactive)
COc1cccc2[nH]c(C(=O)NCCc3ccccc3)cc12 | -35.8% (inactive)
CCOc1cc2[nH]c(=S)n(Cc3ccc(C(=O)N4CCN(C)CC4)cc3)c(=O)c2cc1OCC | 91.7% (active)
COc1ccc(N2CCN(C(=O)CNS(=O)(=O)c3ccc(C)c(C)c3)CC2)cc1 | -7.3% (inactive)
Cc1ccc2c(c1)C1C[N+](C)(CC(=O)c3ccccc3)CCC1N2C(=O)c1ccccc1Cl (configuration not stated) | -17.1% (inactive)
Cc1ccc(N(CC(=O)NCC2CCCO2)C(=O)CNS(=O)(=O)c2ccc(Cl)cc2)cc1 (configuration not stated) | -1.2% (inactive)
O=C(CN1CCCCC1)NC(=O)Nc1ccccc1F | 12.7% (inactive)
COc1c(N2CCN(C(=S)Nc3ccccc3F)C(C)C2)c(F)cc2c(=O)c(C(=O)O)cn(C3CC3)c12 (configuration not stated) | -14.1% (inactive)
CCCn1c(N)c(C(=O)CSc2nnc3n2CCCCC3)c(=O)[nH]c1=O | 2.64% (inactive)
O=C(NN1CCOCC1)c1cccc(F)c1 | 6.11% (inactive)
Cc1cccc(CNS(=O)(=O)c2ccc(-c3cnc(C4CC4)o3)cc2)c1 | 35.8% (inactive)
NNC(=O)c1nnn(-c2nonc2N)c1CN1CCCC1 | 4.39% (inactive)
COc1ccc(-c2nc3c(s2)CCc2onc(-c4ccc(OC)cc4)c2-3)cc1 | 1.93% (inactive)
CCOc1ccc(C(=O)Nc2ccc(CN3CCOCC3)cc2)cc1Cl | -7.17% (inactive)
Oc1ccc(/C=N/Nc2ccc(C(F)(F)F)cn2)cc1O | -9.44% (inactive)
O=C(Nc1ccncc1)c1c(F)cccc1F | 52.1% (active)

SMILES | inhibition
Cc1ccc2nc(-c3ccc(Br)cc3)cn2c1 | 61.7% (active)
Cc1cccc(NC(=O)C(C)SCc2ccccc2)c1 (configuration not stated) | 0.19% (inactive)
O=C(Nc1ccc2c(c1)OCCO2)C1CCCC1 | 55% (active)
Cc1cccc(NC(=O)c2ccc(S(=O)(=O)N(C)CC3CCCO3)cc2)c1C (configuration not stated) | 17.9% (inactive)
CCOc1cnc(C(=O)NNC(=O)c2ccccc2Br)o1 | -14.2% (inactive)
CC(C)(C)CC(C)(C)NCC(O)COCCOc1ccc(Br)cc1 (configuration not stated) | 65.4% (active)
COc1ccc(C(=O)OCC(=O)NCC2CCCO2)cc1[N+](=O)[O-] (configuration not stated) | -2.37% (inactive)
O=C(Cc1ccc(-c2ccccc2)cc1)NC(c1ccccc1)c1ccccc1 | 6.83% (inactive)
O=C(CCNC(=O)c1ccccc1)Nc1nc2ccccc2s1 | -16.2% (inactive)
COc1ccc(N2CC(NS(=O)(=O)c3ccc4ccccc4c3)CC2=O)cc1 (configuration not stated) | 4.41% (inactive)
COc1ccc(-c2n[nH]c(C)c2-c2ccccc2OC)c(O)c1 | 38.6% (inactive)
O=C(NNC(=O)C1C2CCC(C2)C1C(=O)O)c1ccc(Cl)cc1 (configuration not stated) | -14% (inactive)
CN(C)c1ccc(C=NCCc2ccc(S(N)(=O)=O)cc2)cc1 | 5.89% (inactive)
COc1ccc(C(=O)NC(=S)NNC(=O)CCc2ccccc2)cc1 | 58.1% (active)
CCS(=O)(=O)NCCc1ccc(OC)c(OC)c1 | 18.8% (inactive)
C=CCn1c(SCC(=O)NCC2CCCO2)nc2sc(C)c(C)c2c1=O (configuration not stated) | 2.91% (inactive)
c1ccc(CSc2ncnc3c2sc2nc(N4CCOCC4)c4c(c23)CCCC4)cc1 | 2.45% (inactive)
O=C(CNC(=O)c1ccccc1F)OCC(=O)c1c[nH]c2ccccc12 | 6.82% (inactive)
C=CCN1CC(C)/C(=N\O)CC1C (configuration not stated) | 24.4% (inactive)
Cc1ccc(CNC(=O)C2CCN(S(=O)(=O)c3ccc4nc5c(c(C(=O)O)c4c3)CC(C)CC5)CC2)cc1 (configuration not stated) | 6.94% (inactive)
CCCN(CCC)c1nc2c(C)cccn2c(=O)c1/C=C1/SC(=S)N(Cc2ccco2)C1=O | 2.98% (inactive)
CC(C)C(=O)Nc1cccc(C(=O)Nc2ccc3c(c2)OCO3)c1 | -105% (inactive)

SMILES | inhibition
CN(C)c1ccnc2sc3c(=O)n(Cc4ccccc4)cnc3c12 | 59.1% (active)
O=C(COC(=O)CCCN1C(=O)c2cccc3cccc(c23)C1=O)NC1CCS(=O)(=O)C1 (configuration not stated) | -2.87% (inactive)
CC(=O)NCc1ccc(-c2csc(NC(=O)CCCc3nc4ccccc4c(=O)[nH]3)n2)cc1 | 6.81% (inactive)
Cc1ccnc(NC(=O)C2CCN(S(=O)(=O)c3c(C)c(C)cc(C)c3C)CC2)c1 | 84.8% (active)
C=CCn1c(SCC(=O)NCCCO)nc2sc3c(c2c1=O)CCC3 | 0.393% (inactive)
CC(NC(=O)c1ccc(N2CCNCC2)c([N+](=O)[O-])c1)C12CC3CC(CC(C3)C1)C2 (configuration not stated) | 101% (active)
CCN(CC)C(=O)Cn1cc(S(=O)(=O)CC(=O)NCc2ccc3c(c2)OCO3)c2ccccc21 | 15.5% (inactive)
Cc1ccc(NC(=O)c2nc[nH]c2C(=O)N[C@@H](CCCCNC(=O)OC(C)(C)C)C(=O)OC(C)(C)C)cc1 | 31.7% (inactive)
CC(=O)Nc1ccc(NC(=O)C2CCCN(S(=O)(=O)c3ccc(Cl)cc3)C2)cc1 (configuration not stated) | 55.6% (active)
CC1CCC(N2CC(=O)N(Cc3ccc4c(c3)OCO4)C(c3ccc(F)cc3)C2=O)CC1 (configuration not stated) | -7.03% (inactive)
COc1ccccc1C(=O)N1C(CC(=O)Nc2ccccc2C)C(=O)NC2CCCCC21 (configuration not stated) | 10.2% (inactive)
Oc1ccccc1C1=NN(c2ccccc2)C(c2ccccc2)C1 (configuration not stated) | 58.3% (active)
N#Cc1c(NCCO)ccc([N+](=O)[O-])c1NCCO | -1.81% (inactive)
CSc1nc(-c2ccccc2)nc(C(Cl)Cl)n1 | 101% (active)
COC(=O)CN1C(=O)[C@H]2[C@@H](/C=C/c3ccccc3)N3C(=O)CN(CC4CC4)C(=O)[C@@]3(Cc3ccccc3)[C@H]2C1=O | -8.09% (inactive)
COCCNC(=O)C(OC(=O)c1cccs1)c1ccc(F)cc1 (configuration not stated) | 4.05% (inactive)
COc1cccc(/C=N/NC(=O)c2[nH]nc3c2CCc2ccccc2-3)c1O | 74.6% (active)
Cc1ccc(C(=O)C(=S)N2CCOCC2)cc1 | 10.1% (inactive)
Cc1ccc2nc(NC(=O)C3CSC4(C)CCC(=O)N34)sc2c1 (configuration not stated) | 11.9% (inactive)
CNC1(c2nnnn2-c2c(C)cccc2C)CCOC(C)(C)C1 (configuration not stated) | 1.22% (inactive)
COC(=O)Nc1ncc(CN2C(=O)c3ccccc3C2=O)s1 | 12.4% (inactive)
Cc1cc(O)cc(O)c1C(=O)Cc1cnn(-c2ccccc2)c1 | -9.6% (inactive)

SMILES | inhibition
COc1ccc(NS(=O)(=O)c2cc(NC(=O)COc3ccccc3F)ccc2OC)cc1 | 14.4% (inactive)
O=C(Nc1ccc(Cl)cc1)Nc1nnc(/C=C/c2ccccc2)s1 | 84.4% (active)
CC(NC(=O)c1cccc(S(=O)(=O)N2CCc3ccccc3C2)c1)c1ccco1 (configuration not stated) | 3.48% (inactive)
CC(=O)N1CCN(CC(=O)Nc2ccc(SC(F)F)cc2)CC1 | -2.95% (inactive)
Cc1cc(C)cc(NC(=O)Cn2cnc3c(nnn3Cc3ccc(F)cc3)c2=O)c1 | 64.8% (active)
O=C1/C(=C\c2ccccc2Cl)SC(=S)N1CCC(=O)N1CCCc2ccccc21 | 99.5% (active)
COc1ccc(CCNCC(O)Cn2ccc3ccccc32)cc1OC (configuration not stated) | 11.5% (inactive)
CC(C)(C)OC(=O)NCCCCCC(=O)N/N=C/c1coc2ccccc2c1=O | 19.7% (inactive)
COc1ccc(NC(=O)c2cccc3c2C(=O)N(CC2CCCO2)C3)cc1OC (configuration not stated) | -24.7% (inactive)
COc1ccccc1NC(=O)CCC(=O)OC(C)C(=O)c1ccccc1 (configuration not stated) | -23.8% (inactive)
CC(=O)N1CCc2c(sc(NC(=O)CCS(=O)(=O)c3ccc(C)cc3)c2C(N)=O)C1 | 25.4% (inactive)
CNC(=O)C1CC(=O)N(c2ccc(OCC(=O)Nc3ccccc3C)cc2)C1 (configuration not stated) | 10.1% (inactive)
CCCCCCC(=O)N(O)C1CC(=O)N(c2ccccc2)C1=O (configuration not stated) | 61.2% (active)
O=C(CSc1nncn1-c1cccnc1)N1CCOCC1 | -14.1% (inactive)
O=C(/C=C/c1ccccc1[N+](=O)[O-])OCC(=O)N1CCCC1 | 15% (inactive)
OCCCNc1nccc(-c2cc(Nc3cccc(Cl)c3)ncn2)n1 | 100% (active)
NC(=O)CC(NC(=O)Cc1ccc(Br)cc1)c1ccc(NC2CC3CCC2C3)c([N+](=O)[O-])c1 (configuration not stated) | 9.79% (inactive)
O=C(c1cc(=O)c2ccccc2o1)N1CCN(c2ccccc2)CC1 | 17.2% (inactive)
Cc1c(Cl)cccc1NC(=O)Nc1ccc(C(=O)N2CCCC2)cc1 | 41.9% (inactive)
COc1ccc(/C=C/C(=O)N2CCCC2)cc1OC | 5.87% (inactive)
Cc1cc(N2CCCC2)ccc1NC(=O)COc1ccc(Cl)cc1 | -1.43% (inactive)
